# The list shows a part of the results. How many sequences the whole screen found active is unknown.
# Molecular target: furin, P09958
# Assay: furin cleavage Z-score vs untreated control; higher = more cleavage, active = 3.5 or more, inactive = 1 or less, 8 variable residues between constant flanks
# How it was run: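 Magnetic beads held 8-mer peptides by the N-terminus, each fused to a cDNA oligonucleotide, and purified furin was added for 7.5, 15 or 30 min. Released DNA was sequenced after PCR adapter tagging. The cleavage Z-score is the log count relative to furin-free reactions, lowess-adjusted and divided by median absolute deviation.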
# 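Further: purified furin at 1:10 enzyme:substrate in 50 mM HEPES pH 7.5.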
# furin, P09958, sequence (P09958 whole entry): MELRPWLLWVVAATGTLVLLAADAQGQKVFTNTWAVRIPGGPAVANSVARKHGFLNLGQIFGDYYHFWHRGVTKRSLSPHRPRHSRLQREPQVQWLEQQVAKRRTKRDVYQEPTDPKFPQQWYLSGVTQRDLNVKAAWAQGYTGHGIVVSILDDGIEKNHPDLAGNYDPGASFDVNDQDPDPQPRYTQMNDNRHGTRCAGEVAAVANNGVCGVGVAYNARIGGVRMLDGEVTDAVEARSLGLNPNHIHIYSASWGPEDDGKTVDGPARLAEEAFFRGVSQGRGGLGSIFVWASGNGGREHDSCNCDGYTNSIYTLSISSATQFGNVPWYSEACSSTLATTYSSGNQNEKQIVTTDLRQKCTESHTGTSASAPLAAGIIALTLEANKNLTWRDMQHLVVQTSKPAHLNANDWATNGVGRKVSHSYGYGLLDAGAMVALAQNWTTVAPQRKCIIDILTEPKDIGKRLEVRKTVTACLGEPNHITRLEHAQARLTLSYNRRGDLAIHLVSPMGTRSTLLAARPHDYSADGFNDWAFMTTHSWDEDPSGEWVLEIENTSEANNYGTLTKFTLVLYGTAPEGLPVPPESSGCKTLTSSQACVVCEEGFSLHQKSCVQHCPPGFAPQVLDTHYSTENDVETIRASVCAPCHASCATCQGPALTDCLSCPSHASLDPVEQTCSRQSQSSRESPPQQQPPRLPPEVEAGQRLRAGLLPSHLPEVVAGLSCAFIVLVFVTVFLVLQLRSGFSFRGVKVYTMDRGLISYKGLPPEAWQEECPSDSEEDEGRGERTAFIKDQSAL
Sequence,furin cleavage Z-score (7.5 min),furin cleavage Z-score (15 min),furin cleavage Z-score (30 min)
CAGAGNNTLHAGNASASA [HC447],-0.871 (inactive),0.802 (inactive),-0.559 (inactive)
CADATYSRCGAGNASASA [HC456],0.156 (inactive),1.42,0.00204 (inactive)
CAKVPCHRPSAGNASASA [HC2314],1.64,0.0197 (inactive),0.762 (inactive)
CAAEIRLKRAAGNASASA [FS-1442],9.68 (active),9.78 (active),8.4 (active)
CARRSRCIRAAGNASASA [FS-1405],9.51 (active),10.1 (active),8.44 (active)
CALGNIIMFAAGNASASA [HC1575],-0.725 (inactive),-1.13 (inactive),-0.0117 (inactive)
CARRVRCSGAAGNASASA [FS-2802],-0.409 (inactive),0.495 (inactive),0.927 (inactive)
CARRSRLKRAAGNASASA [FS-496],11.4 (active),11.7 (active),8.87 (active)
CALGRRTKRAAGNASASA [FS-50],9.24 (active),10.5 (active),6.44 (active)
CALGSRYKKAAGNASASA [FS-819],-0.0568 (inactive),-0.0472 (inactive),-0.113 (inactive)
CAAENRALRLAGNASASA [FS-113],0.559 (inactive),-1.89 (inactive),1.32
CAAEQFKQKAAGNASASA [HC1023],0.841 (inactive),0.435 (inactive),-1.43 (inactive)
CAVCWTVYHGAGNASASA [HC699],-0.241 (inactive),1.41,-1.21 (inactive)
CAEVVTSTPVAGNASASA [HC2239],-0.71 (inactive),-0.517 (inactive),-0.991 (inactive)
CATTPCSGVWAGNASASA [HC1910],-0.00612 (inactive),1.65,0.601 (inactive)
CAETVVCCSMAGNASASA [HC2138],0.723 (inactive),1.46,0.375 (inactive)
CALSRRLKRAAGNASASA [FS-460],12.9 (active),10.6 (active),7.76 (active)
CARSKRRHRTAGNASASA [FS-3086],5.67 (active),4.65 (active),6.42 (active)
CARSKRSRLLAGNASASA [FS-3208],2.35,5.37 (active),6.91 (active)
CALPATQLRRAGNASASA [HC287],-0.751 (inactive),-1.22 (inactive),-0.432 (inactive)
CARSVRARLLAGNASASA [HC1623],-0.453 (inactive),0.839 (inactive),-0.225 (inactive)
CARSELSPLLAGNASASA [HC490],0.997 (inactive),-1.17 (inactive),0.877 (inactive)
CALTVTQLLRAGNASASA [HC1136],-0.529 (inactive),1.28,-0.0718 (inactive)

Sequence,furin cleavage Z-score (7.5 min),furin cleavage Z-score (15 min),furin cleavage Z-score (30 min)
CARSKRQLRRAGNASASA [FS-2305],5.77 (active),8.83 (active),9.3 (active)
CARSKRSALRAGNASASA [FS-1930],8.67 (active),9.74 (active),9.58 (active)
CARSKRPPLVAGNASASA [FS-3085],-1.04 (inactive),1.04,0.266 (inactive)
CATPVNSWLGAGNASASA [HC1572],-0.962 (inactive),0.658 (inactive),-0.136 (inactive)
CADQMWKCLIAGNASASA [HC963],-0.00547 (inactive),0.512 (inactive),0.111 (inactive)
CAEVPCHRASAGNASASA [HC2383],-0.108 (inactive),1.91,1.32
CAMLVCGDDLAGNASASA [HC1527],-1.47 (inactive),-2.12 (inactive),-1.71 (inactive)
CARMKRDTSLAGNASASA [FS-2354],12.7 (active),14.2 (active),10.6 (active)
CARSKRLMKRAGNASASA [FS-3264],7.59 (active),8.33 (active),6.04 (active)
CARSKRLLSDAGNASASA [FS-2524],1.69,0.376 (inactive),1.96
CARSKRSTLLAGNASASA [FS-3171],6.63 (active),9.65 (active),8.72 (active)
CAAPITAYAQAGNASASA [HC674],-1.65 (inactive),-1.79 (inactive),-0.691 (inactive)
CARVRRAVLPAGNASASA [FS-2536],8.16 (active),9.49 (active),9.52 (active)
CARQGRGSDPAGNASASA [FS-2583],-1.86 (inactive),-0.176 (inactive),0.17 (inactive)
CARVRRRGSPAGNASASA [FS-2108],-0.273 (inactive),2.05,2
CARIARVVLQAGNASASA [FS-2028],-0.514 (inactive),-0.914 (inactive),1.2
CARVPRKVQPAGNASASA [FS-3121],-0.302 (inactive),1.08,0.984 (inactive)
CARVRRHSDPAGNASASA [FS-2406],10.2 (active),8.54 (active),6.84 (active)
CATTQWQVLPAGNASASA [HC495],-0.0417 (inactive),1.36,0.907 (inactive)
CARVPRTVLPAGNASASA [FS-1801],1.52,0.946 (inactive),3.87 (active)
CARIARFVLPAGNASASA [FS-2683],2.58,2.47,6.22 (active)
CAGIYRFVAPAGNASASA [HC909],-1.23 (inactive),-0.739 (inactive),-0.847 (inactive)
